We go through one molecule from the supplement of paper PMC8728848.

Experiment in all cases: glycan array binding signal (z-score within array); higher = stronger binding
Holding throughout (conditions): glycan notation: IUPAC condensed, linker removed

One test concerns the target GalNAc(b1-3)GlcNAc. The gist of the method:
(§1)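 The Consortium for Functional Glycomics database supplied 3228 glycan arrays, of which those lacking an available protein sequence were dropped. The binding signal, a within-array Z-score, was averaged across arrays of the same protein sequence and across linkers. Negative scores can be read as non-binding.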

For a further test, the target named is GalNAc(b1-4)GlcNAc. The method in brief:
as §1

The target of another test is GalNAc4S6S(b1-4)GlcNAc. The method in brief: as §1
In the next test the target is GlcA(b1-3)Gal. The method in brief:
as §1

For a further test, the target named is GlcA(b1-6)Gal. The gist of the method: as §1
Test [1] concerns the target GlcNAc(a1-4)Gal(b1-4)GlcNAc(b1-3)Gal(b1-4)Glc. The gist of the method: as §1
The target of test [2] is GlcNAc(a1-4)Gal(b1-4)GlcNAc(b1-3)Gal(b1-4)[Fuc(a1-3)]GlcNAc(b1-3)Gal(b1-4)[Fuc(a1-3)]GlcNAc. The gist of the method: as §1
The target in test [3] is GlcNAc(b1-3)Gal(b1-4)GlcNAc. The method in brief:
as §1

Test [4] concerns the target GlcNAc(b1-3)Gal(b1-4)GlcNAc(b1-2)[GlcNAc(b1-3)Gal(b1-4)GlcNAc(b1-6)]Man(a1-6)[GlcNAc(b1-3)Gal(b1-4)GlcNAc(b1-2)Man(a1-3)]Man(b1-4)GlcNAc(b1-4)GlcNAc. The method in brief:
as §1

In test [5] the target is Man(a1-2)Man(a1-6)[Man(a1-3)]Man(a1-6)[Man(a1-2)Man(a1-2)Man(a1-3)]Man. The method in brief:
as §1

Test [6] has as its target Neu5Ac(a2-3)Gal(b1-3)GlcNAc(b1-3)Gal(b1-3)GlcNAc. The gist of the method: as §1
Test [7] concerns the target Neu5Ac(a2-3)Gal(b1-3)[Fuc(a1-4)]GlcNAc. The method in brief:
as §1

The target of test [8] is Neu5Ac(a2-3)Gal(b1-4)GlcNAc(b1-2)Man(a1-3)[Neu5Ac(a2-6)Gal(b1-4)GlcNAc(b1-2)Man(a1-6)]Man(b1-4)GlcNAc(b1-4)GlcNAc. The method in brief: as §1
The target of test [9] is Neu5Ac(a2-3)Gal(b1-4)GlcNAc(b1-3)Gal(b1-4)GlcNAc(b1-6)[Gal(b1-3)]GalNAc. The method in brief:
as §1

Test [10] addresses Neu5Ac(a2-3)Gal(b1-4)[Fuc(a1-3)]GlcNAc(b1-3)Gal. The method in brief: as §1
The target in test [11] is Neu5Ac(a2-3)Gal(b1-4)[Fuc(a1-3)]GlcNAc6S. The method in brief:
as §1

Test [12] has as its target Neu5Ac(a2-6)Gal(b1-4)GlcNAc(b1-2)[Neu5Ac(a2-6)Gal(b1-4)GlcNAc(b1-4)]Man(a1-3)[GlcNAc(b1-4)][Neu5Ac(a2-6)Gal(b1-4)GlcNAc(b1-2)[Neu5Ac(a2-6)Gal(b1-4)GlcNAc(b1-6)]Man(a1-6)]Man(b1-4)GlcNAc(b1-4)GlcNAc. The method in brief: as §1
For test [13], the target named is Neu5Ac(a2-6)Gal(b1-4)GlcNAc(b1-3)Gal(b1-4)GlcNAc(b1-3)Gal(b1-4)GlcNAc(b1-2)Man(a1-3)[Neu5Ac(a2-6)Gal(b1-4)GlcNAc(b1-3)Gal(b1-4)GlcNAc(b1-3)Gal(b1-4)GlcNAc(b1-2)Man(a1-6)]GalNAc. The gist of the method: as §1
Test [14] addresses Neu5Gc(a2-8)Neu5Gc(a2-3)Gal(b1-4)GlcNAc(b1-3)Gal(b1-4)GlcNAc. The method in brief:
as §1

Many of the other results were omitted from the sample, so the strongest signals are more common in it than they were.

B1: AT3G44510(29) (Arabidopsis thaliana), F4J341 (protein)
chain: MEEHLQGRIKLHDGRYLAYKERGVPKDDAKFTIVLVHGFGSSKDMNFNVSQELVNEIGIYFVLYDRAGYGESDPNPKRSLKSEAYDVQELADGLEIGSRFYLIGISMGSYTVWSCLKHIPQRLAGVAMVAPVVNFRWPSIPKSLMPKDYRREVAKWSVWIANYFPGLLQWLVTQNMFSTTSMLEKNPVYFNDQDIEVLKHIKGFPMLTKEKLRERGVFGTLRSDFLVAFGDWDFDPADLPDPSLSGPEKGSSSVHIWQGYEDKVMPFQLQRCLCRKLPWIRYHEVPKGGHLIVHYDGICDAILKSLLLGEDLPMYKPKAVITEPA
On to B1, for which the “glycan array binding signal (z-score)” value with GalNAc(b1-3)GlcNAc is -0.421; in the test with GalNAc(b1-4)GlcNAc, 9.27; in the test with GalNAc4S6S(b1-4)GlcNAc it was -0.488; with GlcA(b1-3)Gal it was 1.18; with GlcA(b1-6)Gal, 0.079; in test [1], 0.232. Further, the “glycan array binding signal (z-score)” value is 1.31 in test [2]; 0.6 in [3]; 2.5 in [4]; -0.613 in test [5]; -0.556 in [6]; -0.723 in test [7]. The “glycan array binding signal (z-score)” value is 2.04 in test [8]; -0.343 in [9]; -0.706 in test [10]; 0.419 in test [11]; -0.785 in test [12]; 2.59 in test [13]. Moreover, the “glycan array binding signal (z-score)” value in test [14] turned out to be 0.206.
